# In all, about 2,300 compounds went through this assay and about 1,400 (61%) were called active. Another 29% or so got no clear call; they are omitted. The call rests on the fitted dose curve; in most records, active means well fitted inhibition curve with a large enough effect; inconclusive means small, poorly fitted or top-dose-only effect, or effect the other way; inactive means no such curve, though single readings can be large or run the other way. So high a share suggests a set chosen from earlier hits. Some of the results follow.
# Assay: Confirmation screen for delayed death inhibitors of the malarial parasite plastid, 96 hour incubation; further: nearly all actives have a fitted effect of over 60% in size
# Conditions: P. falciparum luciferase growth in erythrocytes; series mostly up to 28.7 µM
# Outline: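 Two-generation (96 h, 37 C) exposure of P. falciparum carrying an integrated firefly luciferase reporter in erythrocytes, 0.1% parasitemia and 2% hematocrit final, Albumax-supplemented RPMI. Luminescence decrease measures growth inhibition.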
# Potency means the concentration at half of the fitted maximal effect.
row,Compound,Potency
1,Cc1cccc(Oc2nc3ccccn3c(=O)c2/C=C(\C#N)C(=O)NC2CCS(=O)(=O)C2)c1C (stereo unspecified),12.6 µM (active)
2,C/C=C(\C)C(=O)NCCN1C2=NC[C@H](C(C)C)N2C[C@H]1Cc1ccc(O)cc1,5.62 µM (active)
3,COc1ccc(N2C(=O)C3C(C2=O)C(C(=O)c2ccc(Cl)cc2)N2CCCC32)cc1 (stereo unspecified),inactive
4,CCCCCCCNC(=O)C1(CC2CC(c3ccc(Cl)cc3)=NO2)CCN(C(=O)Cc2ccc(F)cc2)CC1 (stereo unspecified),7.94 µM (active)
5,CCN(CC)c1ccc(/C=N/Nc2nc3ccccc3[nH]2)cc1,2.51 µM (active)
6,CCCCN(CCCC)CC(O)c1cc(Cl)cc2c1-c1ccc(Cl)cc1/C2=C/c1ccc(Cl)cc1 (stereo unspecified),0.0562 µM (active)
7,Cc1ccc(C(=O)Nc2ccccc2SCC2CSc3nc4ccccc4c(=O)n32)cc1 (stereo unspecified),10 µM (active)
8,COc1ccc(CN2CCN(C(=O)c3ccc(CNS(=O)(=O)c4ccc(C)cc4)cc3)CC2)c(OC)c1OC,11.2 µM (active)
9,CCN(CC)C(=O)C1CCCN(C(=O)c2cc(COc3ccc4ncccc4c3)on2)C1 (stereo unspecified),11.2 µM (active)
10,CC1CCC(NC(=O)CN(C)S(=O)(=O)c2ccc3c(c2)c(=O)n(C)c(=O)n3C)CC1 (stereo unspecified),3.98 µM (active)
11,COc1cc(C2Oc3ccccc3C=C2[N+](=O)[O-])cc(OC)c1OC (stereo unspecified),12.6 µM (active)
12,COc1cc(/C=C2\CC(C(C)(C)C)C/C(=C\c3cc(OC)c(OC)c(OC)c3)C2=O)cc(OC)c1OC (stereo unspecified),3.16 µM (active)
13,C=CCN(CC=C)C(=O)C1CCN(S(=O)(=O)c2ccc(N3CCCC3=O)cc2)CC1,5.01 µM (active)
14,Cc1c(OC(C)C(=O)N2C[C@H]3C[C@@H](C2)c2cccc(=O)n2C3)ccc2c3c(c(=O)oc12)CCC3 (stereo partly specified),11.2 µM (active)
15,Cc1ccc2[nH]c3c(c2c1)CCCC3NC(=O)CCl (stereo unspecified),4.47 µM (active)
16,CSc1ccccc1NC(=O)CN1CCN(S(=O)(=O)c2ccccc2[N+](=O)[O-])CC1,12.6 µM (active)
17,COc1ccccc1Nc1nnc(SCC(=O)N2CCCC2)s1,2.51 µM (active)
18,CSc1ccc(CNc2cccc3ccccc23)cc1,inactive
19,O=C1NC(=S)S/C1=C\C=C\c1ccc([N+](=O)[O-])o1,2 µM (active)
20,CCCc1c(NC(=O)Nc2ccc(F)cc2)cnn1-c1ccccc1,11.2 µM (active)
21,Cc1ccc(S(=O)(=O)N2CCN(C(=O)c3ccc(Br)o3)CC2)c(C)c1,6.31 µM (active)
22,COc1cccc(CNc2cc(C)ccn2)c1O,7.94 µM (active)
23,Cn1nc(CC(=O)Nc2ncc(Br)s2)c2ccccc2c1=O,7.94 µM (active)
24,Cc1ccc(-n2cc(CN3CCC(CO)(Cc4cccc(C(F)(F)F)c4)CC3)cn2)cc1,7.94 µM (active)
25,COc1ccc(C)cc1S(=O)(=O)N1CCN(S(=O)(=O)c2cc(C(=O)O)ccc2C)CC1,8.91 µM (active)
26,CCn1c(SCC(=O)Nc2ccc(C)cc2)nc2sc3c(c2c1=O)CCN(C)C3,0.708 µM (active)

# From PubChem BioAssay AID504848 (National Center for Advancing Translational Sciences (NCATS), 2011)
